# TDP1 cell CPT: growth inhibition of DT40 Tdp1-/-;hTDP1 cells with camptothecin (screen for TDP1 inhibitors) | chicken DT40 Tdp1-/-;hTDP1 cells + 20 nM CPT, ATP luminescence, 48 h | Potency, µM (series often up to 46.2 µM), for the others: at the top dose activity change, negative = growth inhibition, most hits filed as inhibitors | 420,000 compounds, 12% hits; further: potency means the concentration at half of the fitted maximal effect; on the % scale 0 is the no-effect control and ±100 the full control effect; nearly all actives have a fitted effect of over 55% in size
#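 Chicken DT40 Tdp1-/- cells stably complemented with human TDP1 were seeded at 400 cells/well in medium containing 20 nM camptothecin, exposed to pin-transferred compounds, and grown at 37 °C for at least 48 hr. Viability was read as ATP luminescence.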
# DRD3 antagonist: blocks the human D3 dopamine receptor | D3R cells, DiscoveRx beta-arrestin luminescence, antagonist mode; stronger effect = lower value | max response, negative = inhibition, % | P35462 | 360,000 compounds, 2.5% hits | AID 652054; in the data active means max response below about -50%; inconclusive means no clear call, values can overlap the other calls; further: on the % scale 0 is the no-effect control and ±100 the full control effect
# Target sequence (P35462 whole entry, looked up): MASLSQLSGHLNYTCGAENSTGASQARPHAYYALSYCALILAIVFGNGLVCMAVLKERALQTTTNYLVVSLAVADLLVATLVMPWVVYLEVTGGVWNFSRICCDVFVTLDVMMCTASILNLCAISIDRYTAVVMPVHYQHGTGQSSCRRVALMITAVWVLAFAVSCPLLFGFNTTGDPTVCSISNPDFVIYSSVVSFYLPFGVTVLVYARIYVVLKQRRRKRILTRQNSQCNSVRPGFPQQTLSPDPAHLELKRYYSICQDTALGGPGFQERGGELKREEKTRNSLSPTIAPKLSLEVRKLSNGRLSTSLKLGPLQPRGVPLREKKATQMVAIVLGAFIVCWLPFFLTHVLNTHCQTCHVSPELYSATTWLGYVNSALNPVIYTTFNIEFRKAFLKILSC
#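 Cells plated overnight at 1500 cells/well, then exposed to library compounds with dopamine controls for 90 minutes at 37 degrees C. DiscoveRx reagent added for 30–60 minutes at room temperature; luminescence read, quantitative HTS format.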
# D3 ag: agonists of human D3 dopamine receptor; D3R DiscoveRx beta-arrestin cells, luminescence, 90 min; max activation, %; 410,000 compounds, 0.58% hits; AID 652048; P35462; in the data active means max activation above about 30%; further: 0% is about no effect
#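 Cells at 1500/well, incubated overnight, then treated with pinned compounds (dopamine as control) for 90 min at 37 degrees C. DiscoveRx reagent added for 30 - 60 minutes at room temperature; luminescence read.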
# IL-1B inflam inh: inhibitors of inflammasome signaling (IL-1 beta secretion); THP-1 LPS/ATP IL-1B secretion, AlphaLISA, 16 h; stronger effect = lower value; AID 743279; activity change, % at 57.5 µM; 360,000 compounds, 4.7% hits; in the data active means activity change below about -50%; inconclusive means mostly about -30% to -49%; further: on the % scale 0 is the no-effect control and ±100 the full control effect
#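 THP-1 cells pretreated 1 hr with compounds (up to 57.5 uM final), then stimulated with LPS (250 ng/mL final) plus ATP (1.25 mM final); secreted IL-1B measured by AlphaLISA after 16 hr, decreased signal indicating inhibition.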
# ClpP mod: qHTS Assay for Activators of ClpP. ATP-dependent Clp protease proteolytic subunit (Bacillus subtilis (strain 168)), P80244. purified B. subtilis ClpP, FRET peptide cleavage, 20 min. Potency, µM (doses to about 57.5 µM), for the others: at the highest dose activity change, negative = active. 340,000 compounds, 1.9% hits. AID 651965, 2013; active means well fitted falling curve with a large enough effect; inconclusive means small, poorly fitted or top-dose-only effect; inactive means no such curve, though single readings can be large or run the other way; further: potency means the concentration at half of the fitted maximal effect; the source files actives as falling curves though it sought activators and does not explain the sign; nearly all actives have a fitted effect of over 65% in size
# Target sequence (P80244 whole entry, looked up): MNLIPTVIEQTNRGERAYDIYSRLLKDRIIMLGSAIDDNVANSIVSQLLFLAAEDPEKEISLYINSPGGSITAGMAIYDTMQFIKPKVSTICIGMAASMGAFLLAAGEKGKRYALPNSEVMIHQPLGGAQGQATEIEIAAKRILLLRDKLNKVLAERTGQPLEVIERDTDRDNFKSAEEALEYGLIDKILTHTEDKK
#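 Buffer: 100 mM Tris/HCl pH8, 100 mM KCl, 0.05% low protease BSA, 2.5% glycerol, 0.01% Tween-20. ClpP 10 microg/mL final; 20 min RT; delta FRET normalized to ADEP and DMSO controls.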
# TDP1 cell noCPT: qHTS for Inhibitors of human tyrosyl-DNA phosphodiesterase 1 (TDP1): qHTS in cells in absence of CPT; 420,000 compounds, 15% hits; Potency, µM (highest dose often 46.2 µM), for the others: at the top dose activity change, negative = growth inhibition, most hits filed as inhibitors; DT40 Tdp1-/- hTDP1 cells, no CPT, ATP luminescence, 48 h; further: potency means the concentration at half of the fitted maximal effect; on the % scale 0 is the no-effect control and ±100 the full control effect; nearly all actives have a fitted effect of over 55% in size
#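 Luminescent ATP content (CellTiter-Glo) served as the growth readout. Knockout chicken DT40 cells expressing human TDP1 were exposed to compounds without camptothecin for a minimum 48 hr at 37 °C.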
# Active calls of the source: *; u = inconclusive; x = not tested or not shown; ! = a repeat was not active. Sampled rows, rich in hits. Any-hit rate of the full collection: about 21%. Unless noted, the call rests on the fitted dose curve; in most records, active means well fitted inhibition curve with a large enough effect; inconclusive means small, poorly fitted or top-dose-only effect; inactive means flat fitted curve, though single readings scatter.
SMILES,TDP1 cell CPT,DRD3 antagonist,D3 ag,IL-1B inflam inh,ClpP mod,TDP1 cell noCPT
c1ccc(C2Nc3cccc4cccc(c34)N2)cc1,18.4µM*,6.5,1.9,38.9,-4.8%,-88.7%
Cc1ccc(NC(=O)C(C)OC(=O)Cn2cnc3ccccc3c2=O)cc1 (stereo not drawn),-9.4%,-8.7,-7.1,0.1,-11.1%,-8.8%
O=C(CN(C(=O)c1csnn1)c1ccccc1F)NC1CCCCC1,-12.2%,-8.5,1.3,3.3,x,-14.1%
COc1ccccc1CC(=O)N(CCC1=CCCCC1)c1c(N)n(Cc2ccccc2)c(=O)[nH]c1=O,-14.7%,-82.8*,-15.2,3.6,-0.7%,-23.4%
CCOC(=O)c1ccccc1NC(=O)C1CSC2(C)CCC(=O)N12 (stereo not drawn),-29.3%,-0.8,5.0,8.2,u,-23.8%
CCOc1ccc(Br)cc1CC(=O)O,5.2%,1.5,3.5,-6.4,-0.8%,-16.0%
Cc1cc(N/N=C/c2ccc(O)cc2)c2cccc(C)c2n1,u,-72.4*,-8.0,u,-7.7%,u
OCC1OC(n2cnc3c(=S)nc[nH]c32)C(O)C1O (stereo not drawn),10µM*!,x,x,x,0.5%,u
O=C(NCc1cccc(Cl)c1)c1ccc(-c2cccnc2)c2ccoc12,u,17.8,-0.3,-14.5,4.5%,u
Cc1ccc(-n2cccn2)c(CN2CCCC(C(=O)c3sccc3C)C2)c1 (stereo not drawn),23.1µM*,-75.6*,-13.7,-95.2*,x,23.1µM*
O=C(Nc1cccc(F)c1)N1CCC2(CC1)CCN(C(=O)c1cc(C(F)(F)F)cc(C(F)(F)F)c1)CC2,-11.5%,x,x,x,x,u
O=C(O)c1ccc(/C=N/NC(=O)c2ccc(NS(=O)(=O)c3cccs3)cc2)cc1,0.0%,9.1,-0.1,5.5,-0.4%,25.9%
CC[C@]12c3[nH]c4ccc(OC)cc4c3CCN1C(=O)C(CC(=O)NC/C=C(\C)CCC=C(C)C)C[C@@H]2C(=O)N1CCN(C(=O)C2CC2)CC1 (stereo partly drawn),u,u,-13.7,-62.4*,-3.2%,u
CCN1C(=O)c2ccccc2Sc2ccc(NC(=O)Nc3ccc(C(C)=O)cc3)cc21,u,x,8.8,x,-4.9%,20.6µM*
COc1ccc(N(C(=O)c2ccc(OC)c(OC)c2)S(=O)(=O)c2ccc(Cl)cc2)cc1,25.9µM*,x,-10.5,x,-2.6%,20.6µM*
COc1ccc(-c2cnc(C)o2)cc1S(=O)(=O)Nc1ccc(OC(F)(F)F)cc1,-23.9%,x,4.7,x,-4.1%,-17.8%
CCOC(=O)C1=C(O)c2ccccc2C(=O)/C1=C\c1ccc(CC)cc1,20.6µM*,-69.9*,-38.9,u,3.4%,20.6µM*
Fc1ccc(N2CCN(c3nc(CN4CCOCC4)nc4scc(-c5ccccc5)c34)CC2)cc1,23.1µM*,27.8,-0.5,-0.8,-5.1%,14.6µM*
Cc1cc(C)c(C#N)c(SCC(=O)c2ccccc2)n1,16.4µM*,-16.0,-10.3,-11.5,0.5%,-46.0%
COc1ccc(OCC(=O)Nc2ccc3c(c2)nc(CCN2CCOCC2)n3C)cc1,-6.2%,u,-2.6,11.6,-6.0%,-27.2%
CCCS(=O)(=O)NC(=O)C1(C)CCCN(C(=O)c2nc3ccccc3s2)C1 (stereo not drawn),5.2%,12.9,7.0,0.0,-0.5%,-10.6%
O=C(NCc1ccc2c(c1)OCO2)c1ccccc1,-8.2%,-16.3,-6.2,-8.0,x,-9.1%
COc1ccc2c(c1)C/C(=C\c1ccc(N(C)C)cc1)C2=O,u,x,x,x,-0.4%,u
CCOc1ccc2nc(Cl)c(C3CC(c4ccc(OC)cc4)=NN3S(C)(=O)=O)cc2c1 (stereo not drawn),8.2µM*,x,-12.1,x,-7.3%,16.4µM*
C#Cc1ccc([C@H]2C=C(C(=O)N3CCN(Cc4ccccc4)CC3)O[C@@H](OCc3ccc(CO)cc3)C2)cc1,16.4µM*,-14.4,-20.8,-23.3,-5.7%,18.4µM*
SMILES,TDP1 cell CPT,DRD3 antagonist,D3 ag,IL-1B inflam inh,ClpP mod,TDP1 cell noCPT
CN(CC(=O)N1CCN(Cc2ccccc2)CC1)S(=O)(=O)c1ccc(Br)cc1,u,u,-37.8,-3.0,2.0%,u
O=C(C1=C[C@H](c2ccc(C(F)(F)F)cc2)C[C@H](OCc2ccc(CO)cc2)O1)N1CCN(Cc2ccc3c(c2)OCO3)CC1,u,u,-16.9,x,1.9%,u
COc1ccc(C(=O)CC(=O)C(=O)Nc2ccc(C)c(C)c2)cc1,20.6µM*,-8.9,-3.6,3.0,x,20.6µM*
CC(Sc1nc2cc([N+](=O)[O-])ccc2n1-c1ccc(F)cc1)C(=O)NCc1ccc2c(c1)OCO2 (stereo not drawn),16.4µM*,u,-12.7,-29.7,u,14.6µM*
COc1cc(C2CC(c3cccs3)=NN2C(=O)CCl)ccc1OC(F)F (stereo not drawn),4.61µM*,-18.0,-11.7,-103.0*,x,4.11µM*
CC(=O)c1cccc(S(=O)(=O)NC2CCSc3ccccc32)c1 (stereo not drawn),u,-10.7,-4.5,35.7,x,11.6µM*
CC1CCC2(CC1)NC(=O)N(CC(=O)c1ccc[nH]1)C2=O (stereo not drawn),u,20.9,-1.5,0.0,28.2µM*,0.3%
COCCNC(=O)c1ccc2c(c1)N(Cc1c(F)cccc1Cl)C(=O)c1ccccc1S2,-26.6%,x,2.3,x,0.9%,20.6µM*
CC(C)(C)NC(=O)C(c1ccco1)N(C(=O)Cn1nnc(-c2ccc(F)cc2)n1)c1cccc(F)c1 (stereo not drawn),u,4.4,3.6,-3.6,0.4%,20.6µM*
Cc1ccc(NC(=O)c2cc(S(=O)(=O)NC3CCCCC3)ccc2F)cc1Cl,23.1µM*,x,-13.9,x,-1.2%,20.6µM*
O=C(O)c1ccccc1-c1ccc(C=c2sc3nc4cc(Br)cnc4n3c2=O)o1,u,-55.5*,-10.1,-9.2,-13.1%,u
COCC(=O)N1CCC[C@@]2(CCN(C(c3ccccc3)c3ccccc3)C2)C1,0.3%,x,x,x,x,u
NC(=O)c1ccccc1NC(=O)c1ccc2c(c1)OCO2,-11.1%,4.5,1.6,-9.9,-0.2%,u
COc1cc(C(=C(CC(=O)O)C(=O)O)c2ccc3c(c2)OCO3)cc(OC)c1OC,1.5%,5.1,1.1,9.9,-4.0%,-16.4%
